Most compounds without a hit are left out; they make up all but 2.9% or so of the library.
PAFAH2 FP inh: PAFAH2 (human) inhibition | Q99487 | AID 492956 | inhibition, % at 3.39 µM | 0.99% of 340,000 active | recombinant PAFAH2, FP-rhodamine activity probe, fluorescence polarization;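 active = inhibition above the mean over all tested compounds plus 3 SD, cut at about 30% in these data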;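 note: inhibitors block probe labeling of enzyme so polarization drops; 0% = enzyme with DMSO and 100% = wells lacking PAFAH2 protein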
PAFAH1B3 inh: inhibitors of human PAFAH1B3; recombinant PAFAH1B3, FP-rhodamine probe, fluorescence polarization; inhibition, % at 3.39 µM; 0.28% of 340,000 active; AID 492972; Q15102;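 active = inhibition above the screen-wide average of all tested compounds plus 3 SD, cut at about 25% in these data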;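 note: 0% = enzyme with DMSO only and 100% = wells lacking PAFAH1B3 protein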
Target sequence (Q15102 whole entry, looked up): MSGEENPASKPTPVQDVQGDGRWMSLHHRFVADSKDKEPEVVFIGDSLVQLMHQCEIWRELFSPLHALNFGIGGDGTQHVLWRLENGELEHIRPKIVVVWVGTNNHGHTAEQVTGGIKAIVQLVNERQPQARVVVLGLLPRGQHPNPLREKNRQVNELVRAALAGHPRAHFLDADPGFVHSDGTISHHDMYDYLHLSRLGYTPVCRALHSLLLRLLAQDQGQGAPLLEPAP
PME-1 inh: PME-1 (human) inhibition; inhibition, % at 5.9 µM; AID 2130; recombinant PME-1, FP-Rh probe fluorescence polarization; Q9Y570; 0.53% of 320,000 active;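 active = inhibition above the campaign mean of all compounds plus 3 SD, cut at about 26% in these data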;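 note: competitive labeling of PME-1 active site by serine hydrolase directed probe; 0% = PME-1 with DMSO and 100% = wells lacking PME-1 enzyme; inhibitors block probe labeling so polarization falls and inhibition rises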
Target sequence (Q9Y570 whole entry, looked up): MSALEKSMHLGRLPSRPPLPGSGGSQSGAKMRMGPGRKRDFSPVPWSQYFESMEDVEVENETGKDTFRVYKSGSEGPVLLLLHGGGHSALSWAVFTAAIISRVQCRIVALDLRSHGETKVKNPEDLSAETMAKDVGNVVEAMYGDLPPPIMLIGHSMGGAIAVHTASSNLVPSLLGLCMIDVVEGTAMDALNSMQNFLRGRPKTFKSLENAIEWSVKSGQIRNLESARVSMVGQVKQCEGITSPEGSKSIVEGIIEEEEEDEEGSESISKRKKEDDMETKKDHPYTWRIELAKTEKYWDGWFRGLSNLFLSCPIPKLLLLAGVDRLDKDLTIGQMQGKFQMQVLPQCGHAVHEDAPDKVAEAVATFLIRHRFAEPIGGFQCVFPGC
Fam108B counter: counter-screen for RBBP9 inhibitors: inhibitors of mouse Fam108B | recombinant Fam108B, FP-Rh probe fluorescence polarization | inhibition, % at 9.51 µM | 0.33% of 300,000 active;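 active = inhibition above the screen mean inhibition plus 3 SD, computed separately per campaign, cut at about 18% in these data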;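 note: inhibitors lower polarization as less probe binds the enzyme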
PAFAH1B2 FP inh: blocks human PAF acetylhydrolase 1b catalytic subunit 2; P68402; recombinant PAFAH1B2, FP-rhodamine activity probe, fluorescence polarization; inhibition, % at 3.39 µM; 1.2% of 340,000 active;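 active = inhibition above the mean of all tested compounds plus 3 SD, cut at about 24% in these data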;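 note: 0% = enzyme with DMSO and 100% = wells lacking PAFAH1B2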
pPAFAH FP inh: inhibitors of human plasma PAF acetylhydrolase (pPAFAH) | Q13093 | recombinant pPAFAH, FP-rhodamine probe fluorescence polarization | 1.5% of 330,000 active | inhibition, % at 3.39 µM;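 active = inhibition above the mean inhibition across the screen plus 3 SD, cut at about 25% in these data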;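 note: inhibitors block binding of the rhodamine activity-based probe so polarization drops; 0% = enzyme with DMSO and 100% = wells lacking pPAFAH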
* hit, by the source's call; / = not tested or not shown.

SMILES	PAFAH2 FP inh	PAFAH1B3 inh	PME-1 inh	Fam108B counter	PAFAH1B2 FP inh	pPAFAH FP inh
Cc1ccc(CSCc2ccc(C(=O)O)o2)cc1	1	-1	-3	-2	29*	24
CNC(=O)c1ccc(-c2sc3nc(N4CCOCC4)c4c(c3c2N)CC(C)(C)OC4)o1	-1	9	-28	4	9	3
Nc1c(C(=O)NCc2ccco2)sc2nc3c(cc12)C(=O)CCC3	1	-7	2	12	2	28*
O=C(N/N=C/c1ccnc2ccccc12)c1ccccc1O	22	10	/	/	5	/
NS(=O)(=O)c1ccc(NC(=O)COC(=O)CCc2ccccc2)cc1	-3	7	0	-6	4	-3
O=C(CNc1ccccc1)N/N=C/c1c(O)ccc2ccccc12	3	16	38*	6	12	16
CC1CCN(CC(=O)Nc2ccc(S(=O)(=O)N3CCC(C)CC3)cc2)CC1	-4	8	-1	-4	29*	-1
O=C(CCn1cnc2ccccc2c1=O)Nc1nc(-c2ccc(Br)cc2)cs1	-15	-4	6	-11	1	3
CC(C)(C)OC(=O)NCCCC1=CC2=CC(=O)C(C)(O)C(=O)C2=CO1 (stereo not given)	/	/	-2	0	/	32*
CCCCNc1c(-c2ccc(SC(C)CC)cc2)nc2cnccn12 (stereo not given)	18	27*	/	/	13	34*
CC1CC(NC(=O)CC#N)CC(C)(C)C1 (stereo not given)	-1	-6	-4	0	4	2
N#Cc1c(SCC(=O)Nc2cccc(F)c2)sc2c(O)cc(=O)[nH]c12	15	18	-24	-1	8	30*
O=c1c(OC2OC(CO)C(O)C(O)C2OC2OC(CO)C(O)C(O)C2O)c(-c2ccc(O)cc2)oc2cc(O)cc(O)c12 (stereo not given)	1	3	2	3	5	11
CCOc1ccc(N=Nc2c(=O)[nH]n3c(=O)c4c([nH]c23)CCCC4)cc1	9	6	44*	5	7	7
Cc1ccc(OC(C)C(=O)Nc2ncc(Cl)cc2Cl)c([N+](=O)[O-])n1 (stereo not given)	0	10	/	/	4	2
O=C(NN=Cc1ccc(F)cc1)c1ccccc1NS(=O)(=O)c1cccs1	15	7	/	/	5	19
CC1CCCN(CC(=O)Nc2ccc(S(=O)(=O)N3CCCCC3)cc2)C1 (stereo not given)	-4	2	1	2	3	-3
CN(Cc1ccc(N(C)C)cc1)C(=O)c1cc2ccccc2o1	3	1	0	0	4	2
COc1ccc(-n2c(C)cc(/C=C3\SC(=S)NC3=O)c2C)cc1	7	6	1	0	1	16
Cc1noc(C)c1COc1ccccc1C(=O)NC(C)c1ccc(Cl)cc1 (stereo not given)	0	9	2	/	32*	-4
CC(C)c1ccc(OCC(=O)NC(C)c2ccccc2)cc1 (stereo not given)	-2	4	3	0	29*	11
N/C(=C\C(=O)c1cc(Cl)ccc1O)C(Cl)(Cl)Cl	15	79*	-2	-1	0	4
COc1cc(OC)c2cc(C(=O)N[C@H](C(=O)N3CCC[C@H]3C(=O)O)C(C)C)n(C)c2c1	2	1	1	4	-1	-2
CCOC(=O)c1c(NC(=O)Cc2ccccc2)sc2c1CC(C)(C)NC2(C)C	-1	6	0	2	-3	32*
Cc1cc(NC(=O)c2cccc(S(=O)(=O)N3c4ccccc4CC3C)c2)no1 (stereo not given)	3	-1	1	-2	4	3
SMILES	PAFAH2 FP inh	PAFAH1B3 inh	PME-1 inh	Fam108B counter	PAFAH1B2 FP inh	pPAFAH FP inh
O=c1[nH]c(SCc2ccc(Cl)cc2)nc2ccccc12	-2	12	-3	-2	26*	8
O=C(Cc1ccc(Cl)cc1)NNC1CC(=O)N(c2ccc3ccccc3c2)C1=O (stereo not given)	-1	5	0	-7	25*	5
CCc1ccc(NC(=O)C(C)OC(=O)C2CCN(c3ccc(C(F)(F)F)cn3)CC2)cc1 (stereo not given)	3	-3	1	4	1	2
Cc1ccc(S(=O)(=O)N2CCOCC2)cc1C(=O)OCC(=O)NC1CCCC(C)C1C (stereo not given)	26	-7	7	/	6	9
Cc1cccc(OCC(=O)NCC(=O)N/N=C/c2cc(Br)cc(Br)c2O)c1	13	8	0	3	34*	24
O=C(N/N=C/c1c(O)ccc2ccccc12)Nc1ccccc1	/	/	28*	11	/	27*
Cc1cccc(NC2=C/C(=N/S(=O)(=O)c3cccs3)c3ccccc3C2=O)c1	14	64*	16	17	23	22
Cc1c(NC(=O)CSc2ccc(Cl)cc2)cccc1-c1nc2ncccc2o1	0	2	-1	-7	25*	18
COc1ccc(NC(=O)C2CCC2)cc1S(=O)(=O)Nc1cc(C)ccc1Br	0	6	/	/	5	29*
CC(=O)N1CCN(c2ccc(NC(=O)c3ccc4ccccc4c3)cc2)CC1	-5	-2	-5	-4	0	10
O=C(CCN1C(=O)c2ccccc2S1(=O)=O)Nc1ccc(C(=O)O)cc1	-2	-6	-3	-3	4	0
CC(C)CC(=O)O/N=C1\C(=O)N(Cc2ccc(Cl)cc2)c2ccc([N+](=O)[O-])cc21	/	/	35*	43*	/	35*
Cn1nc(C(=O)NCCc2ccc(Cl)cc2)c2c1-c1ccccc1S(=O)(=O)C2	1	0	1	2	35*	6
Cc1cccc(OCC(=O)Nc2nnc(S(=O)(=O)N3CCC(C)CC3)s2)c1	1	4	-5	-3	27*	1
O=C(c1ccc2nc(-c3ccco3)c(-c3ccco3)nc2c1)N1CCN(c2ccccc2)CC1	10	13	4	0	-1	23
COc1ccc(N=Nc2nc3ccc(Br)cc3n2C)cc1	-4	6	41*	3	5	13
Cc1cc(=O)n2[nH]c(SCc3ccc(Cl)cc3)nc2n1	18	-7	-4	-1	50*	26*
Clc1ccc(N2CCN(/N=C/c3cccnc3)CC2)cc1	2	0	4	1	28*	6
O=S(=O)(Nc1cccc(-c2ccc(N3CCCCCC3)nn2)c1)c1ccccc1Cl	-14	-1	3	-11	21	29*
O=C(COC(=O)c1c[nH]c2ccccc12)Nc1ccc(F)cc1	77*	1	-3	/	0	30*
CCC1CCCCN1C(=O)CCNC(=O)Cn1cnc2ccccc2c1=O (stereo not given)	-5	0	2	-2	4	5
O=C(COC(=O)c1cccs1)Nc1nc(-c2ccccc2)cs1	9	3	-3	-3	-4	2
CCOC(=O)Cc1cc(=O)n2[nH]c(C)c(-c3ccccc3)c2n1	-3	-5	-13	-7	-1	16
COC(=O)c1sc(-c2ccc(C(C)(C)C)cc2)cc1NC(=O)COCC(=O)O	/	/	-14	-10	/	28*
Cc1ccc(NC2=C/C(=N\S(=O)(=O)c3cccs3)c3ccccc3C2=O)c(C)c1	34*	65*	6	19*	30*	29*
CN(C)S(=O)(=O)c1cccc(NC(=O)COc2cccc3ccccc23)c1	-11	7	/	/	-1	/
